# Measured values taken from ChEMBL document CHEMBL1961873, “Compounds: GSK PKIS; Assays: Nanosyn kinase panel” (2012).
# “And” between values parts separate entries of the source, which are not always exact repeats. Identical values can stand only once.
# Key:
# [1] = molecular target: CDK3/Cyclin E (Homo sapiens) (UniProt P24864+Q00526); settings: at 1 µM;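 further: each figure is a mean percent inhibition of the CDK3/cyclin E complex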
# [2] = molecular target: Cyclin-dependent kinase 4 (Homo sapiens) (UniProt P11802); settings: at 0.1 µM
# Chain of Cyclin-dependent kinase 4 (Homo sapiens) (P11802 whole entry): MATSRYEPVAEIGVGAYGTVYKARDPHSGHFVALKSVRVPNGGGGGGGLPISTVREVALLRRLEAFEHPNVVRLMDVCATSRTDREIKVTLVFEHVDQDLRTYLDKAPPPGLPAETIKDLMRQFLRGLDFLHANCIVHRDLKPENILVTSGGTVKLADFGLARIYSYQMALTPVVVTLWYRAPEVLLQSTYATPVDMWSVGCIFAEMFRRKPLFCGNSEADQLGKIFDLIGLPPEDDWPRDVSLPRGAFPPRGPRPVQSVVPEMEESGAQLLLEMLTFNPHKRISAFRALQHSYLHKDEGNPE
# [3] = molecular target: Cyclin-dependent kinase 4 (Homo sapiens) (UniProt P11802); settings: at 1 µM
# [4] = molecular target: Cyclin-dependent kinase 5 (Homo sapiens) (UniProt Q00535); settings: at 0.1 µM
# Chain of Cyclin-dependent kinase 5 (Homo sapiens) (Q00535 whole entry, looked up): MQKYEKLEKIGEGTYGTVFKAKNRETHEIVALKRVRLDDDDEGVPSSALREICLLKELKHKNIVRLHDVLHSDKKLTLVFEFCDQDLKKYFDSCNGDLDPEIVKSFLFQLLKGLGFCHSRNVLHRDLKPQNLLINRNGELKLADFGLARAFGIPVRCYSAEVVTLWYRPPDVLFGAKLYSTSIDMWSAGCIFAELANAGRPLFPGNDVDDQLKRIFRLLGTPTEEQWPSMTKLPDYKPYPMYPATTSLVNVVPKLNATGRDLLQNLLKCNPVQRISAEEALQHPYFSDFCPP
# [5] = molecular target: Cyclin-dependent kinase 5 (Homo sapiens) (UniProt Q00535); settings: at 1 µM
# [6] = molecular target: Cyclin-dependent kinase 6 (Homo sapiens) (UniProt Q00534); settings: at 0.1 µM
# Chain of Cyclin-dependent kinase 6 (Homo sapiens) (Q00534 whole entry): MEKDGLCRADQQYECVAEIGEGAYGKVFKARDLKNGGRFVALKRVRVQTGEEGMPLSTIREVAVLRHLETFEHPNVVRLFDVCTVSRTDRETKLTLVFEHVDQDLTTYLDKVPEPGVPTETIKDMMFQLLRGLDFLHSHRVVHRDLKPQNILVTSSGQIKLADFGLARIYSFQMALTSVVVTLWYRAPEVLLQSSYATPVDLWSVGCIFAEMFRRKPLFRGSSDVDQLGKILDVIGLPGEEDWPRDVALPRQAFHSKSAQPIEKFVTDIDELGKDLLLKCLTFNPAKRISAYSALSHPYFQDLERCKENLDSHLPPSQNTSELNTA
# [7] = molecular target: Cyclin-dependent kinase 6 (Homo sapiens) (UniProt Q00534); settings: at 1 µM
# [8] = molecular target: Dual specificity protein kinase CLK2 (Homo sapiens) (UniProt P49760); settings: at 0.1 µM
# Chain of Dual specificity protein kinase CLK2 (Homo sapiens) (P49760 whole entry, looked up): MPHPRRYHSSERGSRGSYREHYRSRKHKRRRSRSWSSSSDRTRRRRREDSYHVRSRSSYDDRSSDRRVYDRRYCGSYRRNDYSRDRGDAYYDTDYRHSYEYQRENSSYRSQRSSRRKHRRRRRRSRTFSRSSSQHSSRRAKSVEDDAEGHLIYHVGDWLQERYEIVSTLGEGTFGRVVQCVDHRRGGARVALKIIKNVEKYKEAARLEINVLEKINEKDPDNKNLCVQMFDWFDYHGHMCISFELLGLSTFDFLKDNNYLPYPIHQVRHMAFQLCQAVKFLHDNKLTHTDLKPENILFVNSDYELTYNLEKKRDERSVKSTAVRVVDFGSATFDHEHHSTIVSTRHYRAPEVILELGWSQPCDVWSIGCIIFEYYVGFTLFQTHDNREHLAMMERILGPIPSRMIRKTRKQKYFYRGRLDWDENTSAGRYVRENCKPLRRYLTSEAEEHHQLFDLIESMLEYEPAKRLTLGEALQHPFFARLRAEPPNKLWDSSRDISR
# [9] = molecular target: Dual specificity protein kinase CLK2 (Homo sapiens) (UniProt P49760); settings: at 1 µM
# [10] = molecular target: Dual specificity protein kinase CLK3 (Homo sapiens) (UniProt P49761); settings: at 0.1 µM
# Chain of Dual specificity protein kinase CLK3 (Homo sapiens) (P49761 whole entry, looked up): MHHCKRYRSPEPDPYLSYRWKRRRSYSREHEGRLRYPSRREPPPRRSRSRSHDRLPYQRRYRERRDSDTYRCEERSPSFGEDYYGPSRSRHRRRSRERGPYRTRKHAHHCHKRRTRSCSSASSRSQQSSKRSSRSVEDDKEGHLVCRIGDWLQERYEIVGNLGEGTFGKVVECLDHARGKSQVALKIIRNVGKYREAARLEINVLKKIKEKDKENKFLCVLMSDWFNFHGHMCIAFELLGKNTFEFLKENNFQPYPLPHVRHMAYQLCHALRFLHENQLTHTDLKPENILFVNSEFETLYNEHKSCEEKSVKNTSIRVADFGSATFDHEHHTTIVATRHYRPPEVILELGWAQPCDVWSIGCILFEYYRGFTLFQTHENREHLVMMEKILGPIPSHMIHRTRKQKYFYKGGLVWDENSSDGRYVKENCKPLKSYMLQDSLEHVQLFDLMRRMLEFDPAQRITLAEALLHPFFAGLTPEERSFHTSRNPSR
# [11] = molecular target: Dual specificity protein kinase CLK3 (Homo sapiens) (UniProt P49761); settings: at 1 µM
# [12] = molecular target: Dual specificity tyrosine-phosphorylation-regulated kinase 1A (Homo sapiens) (UniProt Q13627); settings: at 0.1 µM
# [13] = molecular target: Dual specificity tyrosine-phosphorylation-regulated kinase 1A (Homo sapiens) (UniProt Q13627); settings: at 1 µM
# [14] = molecular target: Dual specificity tyrosine-phosphorylation-regulated kinase 1B (Homo sapiens) (UniProt Q9Y463); settings: at 0.1 µM
# Chain of Dual specificity tyrosine-phosphorylation-regulated kinase 1B (Homo sapiens) (Q9Y463 whole entry, looked up): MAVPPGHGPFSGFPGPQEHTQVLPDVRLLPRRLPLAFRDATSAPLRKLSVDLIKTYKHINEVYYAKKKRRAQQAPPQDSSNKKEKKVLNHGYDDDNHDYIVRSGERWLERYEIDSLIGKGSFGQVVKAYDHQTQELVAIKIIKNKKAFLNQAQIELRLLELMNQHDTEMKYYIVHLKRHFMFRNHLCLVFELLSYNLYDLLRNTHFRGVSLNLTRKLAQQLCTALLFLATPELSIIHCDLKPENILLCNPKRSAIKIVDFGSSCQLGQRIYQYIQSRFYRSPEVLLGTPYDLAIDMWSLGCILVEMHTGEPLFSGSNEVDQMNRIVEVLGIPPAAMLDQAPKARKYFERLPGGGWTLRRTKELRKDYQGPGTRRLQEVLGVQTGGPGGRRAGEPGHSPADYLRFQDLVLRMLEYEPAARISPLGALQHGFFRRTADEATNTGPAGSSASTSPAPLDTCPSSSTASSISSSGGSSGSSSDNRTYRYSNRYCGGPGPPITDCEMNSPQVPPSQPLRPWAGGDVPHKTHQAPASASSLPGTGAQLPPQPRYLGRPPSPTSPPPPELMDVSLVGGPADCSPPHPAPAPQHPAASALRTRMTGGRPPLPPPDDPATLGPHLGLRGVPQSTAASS
# [15] = molecular target: Dual specificity tyrosine-phosphorylation-regulated kinase 1B (Homo sapiens) (UniProt Q9Y463); settings: at 1 µM
# [16] = molecular target: T1, Dual specificity tyrosine-phosphorylation-regulated kinase 2 (Homo sapiens) (UniProt Q92630); settings: at 0.1 µM
# T1 sequence (whole entry): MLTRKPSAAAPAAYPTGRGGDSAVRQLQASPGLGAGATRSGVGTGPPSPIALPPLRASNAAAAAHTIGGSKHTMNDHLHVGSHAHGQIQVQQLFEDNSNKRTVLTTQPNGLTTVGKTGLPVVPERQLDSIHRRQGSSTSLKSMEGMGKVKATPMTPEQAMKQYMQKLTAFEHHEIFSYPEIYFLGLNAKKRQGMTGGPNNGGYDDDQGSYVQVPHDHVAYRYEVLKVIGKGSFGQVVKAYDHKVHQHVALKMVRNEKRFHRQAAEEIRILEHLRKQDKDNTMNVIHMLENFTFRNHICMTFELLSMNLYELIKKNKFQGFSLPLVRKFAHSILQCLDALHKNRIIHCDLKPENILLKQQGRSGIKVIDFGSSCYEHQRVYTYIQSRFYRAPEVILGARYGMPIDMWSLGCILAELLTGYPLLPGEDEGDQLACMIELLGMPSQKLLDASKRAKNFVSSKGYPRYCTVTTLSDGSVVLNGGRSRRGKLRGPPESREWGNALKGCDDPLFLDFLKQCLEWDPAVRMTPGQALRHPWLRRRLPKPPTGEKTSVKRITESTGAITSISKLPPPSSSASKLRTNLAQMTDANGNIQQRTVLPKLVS
# [17] = molecular target: T1, Dual specificity tyrosine-phosphorylation-regulated kinase 2 (Homo sapiens); settings: at 1 µM
# [18] = molecular target: Glycogen synthase kinase-3 alpha (Homo sapiens) (UniProt P49840); settings: at 0.1 µM
# Chain of Glycogen synthase kinase-3 alpha (Homo sapiens) (P49840 2-483 limits assumed): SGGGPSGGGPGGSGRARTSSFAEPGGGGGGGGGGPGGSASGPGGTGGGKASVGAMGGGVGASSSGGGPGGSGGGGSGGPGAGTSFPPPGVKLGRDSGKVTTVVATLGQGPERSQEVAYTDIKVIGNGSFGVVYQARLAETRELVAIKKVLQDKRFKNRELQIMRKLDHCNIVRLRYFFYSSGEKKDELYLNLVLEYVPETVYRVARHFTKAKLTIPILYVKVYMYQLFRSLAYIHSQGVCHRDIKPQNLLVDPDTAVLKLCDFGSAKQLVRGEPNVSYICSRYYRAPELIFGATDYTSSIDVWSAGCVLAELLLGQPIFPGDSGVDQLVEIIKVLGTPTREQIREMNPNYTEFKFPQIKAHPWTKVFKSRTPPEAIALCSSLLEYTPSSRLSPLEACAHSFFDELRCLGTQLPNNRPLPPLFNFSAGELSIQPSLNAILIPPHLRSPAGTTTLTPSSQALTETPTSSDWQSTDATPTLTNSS
# [19] = molecular target: Glycogen synthase kinase-3 alpha (Homo sapiens) (UniProt P49840); settings: at 1 µM
# [20] = molecular target: Glycogen synthase kinase-3 beta (Homo sapiens) (UniProt P49841); settings: at 0.1 µM;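 further: values are mean percent inhibition of GSK3B activity, from the GSK Published Kinase Inhibitor Set (PKIS) screening dataset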
# Chain of Glycogen synthase kinase-3 beta (Homo sapiens) (P49841 whole entry, looked up): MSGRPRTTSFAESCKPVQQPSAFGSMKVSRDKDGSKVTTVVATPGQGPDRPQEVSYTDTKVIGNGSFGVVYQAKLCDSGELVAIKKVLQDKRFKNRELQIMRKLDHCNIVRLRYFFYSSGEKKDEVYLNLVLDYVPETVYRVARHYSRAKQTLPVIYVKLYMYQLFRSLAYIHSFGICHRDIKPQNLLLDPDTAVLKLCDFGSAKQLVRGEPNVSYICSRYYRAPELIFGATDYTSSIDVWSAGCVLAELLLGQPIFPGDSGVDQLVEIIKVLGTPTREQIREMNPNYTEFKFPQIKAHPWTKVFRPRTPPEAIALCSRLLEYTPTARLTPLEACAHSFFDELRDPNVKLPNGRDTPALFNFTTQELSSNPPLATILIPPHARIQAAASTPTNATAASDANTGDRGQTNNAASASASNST
# Chain of CDK3/Cyclin E (Homo sapiens) (P24864 whole entry, looked up): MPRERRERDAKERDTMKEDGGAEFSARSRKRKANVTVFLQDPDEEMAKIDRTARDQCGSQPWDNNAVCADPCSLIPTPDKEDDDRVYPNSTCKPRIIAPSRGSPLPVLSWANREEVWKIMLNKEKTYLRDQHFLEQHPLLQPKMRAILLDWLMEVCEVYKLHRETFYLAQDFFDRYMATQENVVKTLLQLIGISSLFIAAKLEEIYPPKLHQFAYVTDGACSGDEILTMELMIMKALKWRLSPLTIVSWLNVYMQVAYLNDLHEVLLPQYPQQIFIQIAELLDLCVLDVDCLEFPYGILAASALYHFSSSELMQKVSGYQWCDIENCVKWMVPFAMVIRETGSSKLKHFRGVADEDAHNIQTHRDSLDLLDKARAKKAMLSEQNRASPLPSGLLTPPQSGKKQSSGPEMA
# Chain of CDK3/Cyclin E (Homo sapiens) (Q00526 whole entry, looked up): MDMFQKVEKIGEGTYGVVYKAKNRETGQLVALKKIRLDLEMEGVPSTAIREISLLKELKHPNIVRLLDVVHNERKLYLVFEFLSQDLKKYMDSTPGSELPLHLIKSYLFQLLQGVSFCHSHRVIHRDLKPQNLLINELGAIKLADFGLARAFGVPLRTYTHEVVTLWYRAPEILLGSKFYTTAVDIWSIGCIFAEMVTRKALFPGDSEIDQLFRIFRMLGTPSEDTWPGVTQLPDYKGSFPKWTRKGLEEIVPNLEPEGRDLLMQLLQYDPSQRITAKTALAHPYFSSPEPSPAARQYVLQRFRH
Structure (SMILES),inhibition [1],inhibition [2],inhibition [3],inhibition [4],inhibition [5],inhibition [6],inhibition [7],inhibition [8],inhibition [9],inhibition [10],inhibition [11],inhibition [12],inhibition [13],inhibition [14],inhibition [15],inhibition [16],inhibition [17],inhibition [18],inhibition [19],inhibition [20]
Cc1cc(O)cc(C)c1/C=C/c1cncc(C(=O)OC(C)(C)C)c1,1.16%,2.59%,3.59%,0.74%,2.53%,3.38%,5.01%,0.65%,0.81%,3.45%,6.2%,5.61%,8.73%,3.58%,7.3%,1.52%,3.56%,4.43%,8.44%,4.6%
COc1cccc(Nc2nccc(-c3cnn4ncccc34)n2)c1,91.4%,56.5%,76.9%,59.3%,78%,49.5%,80.5%,93.9%,98.2%,23.2%,65.3%,77.4%,88.3%,81.5%,90%,5.88%,37.6%,60.7%,79.5%,59.7%
COC(=O)Nc1nc2cc(Oc3ccc(NC(=O)Nc4ccccc4)cc3)ccc2[nH]1,-3.23%,0.66%,1.41%,0.28%,0.86%,0.73%,-1.23%,1.75%,-1.36%,1.37%,2%,0.64%,2.92%,-0.93%,1.92%,0.59%,0.89%,4.23%,8.26%,3.5%
Fc1cccc(COc2ccc(Nc3ncncc3C#Cc3ccccc3)cc2Cl)c1,-2.37%,2.27%,2.61%,1.02%,1.31%,3.3%,2.89%,1.45%,2.09%,2.41%,2.05%,2.88%,5.18%,0.4%,1.45%,3.74%,4.05%,3.26%,4.91%,2.3%
O=C(O[C@H]1CN[C@H](C#Cc2cc3ncnc(Nc4ccc(OCc5cccc(F)c5)c(Cl)c4)c3s2)C1)N1CCOCC1,-3.23%,2.11%,2.33%,0.49%,-0.57%,1.23%,-0.42%,-0.15%,-0.4%,2.68%,2.04%,2.71%,6.81%,-1.11%,-0.95%,3.84%,3.68%,3.45%,4.35%,2.75%
Cc1c2ccc(N(C)c3ccnc(Nc4cccc(S(N)(=O)=O)c4)n3)cc2nn1C,2.13%,-3.55%,9.57%,-1.58%,0.35%,-1.51%,15.3%,1.61%,0.97%,-1.14%,1.11%,-1.03%,1.54%,-3.31%,-2.73%,2.38%,2.71%,-0.44%,6.37%,-0.25%
COc1ccc(Nc2ncc(-c3ccccc3)o2)cc1OC,22.2%,5.15%,14%,11.1%,45.7%,-1.71%,23.4%,0.23%,5.9%,2%,5.65%,8.15%,12%,9%,10.9%,0.67%,2.48%,8.4%,38.4%,7.94%
CC1=C(C(=O)Nc2ccc3[nH]ncc3c2)C(c2ccc(F)cc2)N=C(c2ccc(C(F)(F)F)nc2)N1 (stereo not given),1.96%,2.27%,2.07%,0.56%,0.43%,2.17%,1.9%,0.46%,-0.11%,1.34%,2.08%,1.92%,2.39%,1.23%,1.37%,1.37%,1.27%,1.54%,4.37%,1.95%
OCCCNc1nccc(-c2c(-c3ccc(F)cc3)nn3cc(C(F)(F)F)ccc23)n1,0.86%,0.94%,3.36%,2.06%,3.96%,1.79%,5.92%,0.1%,1.15%,0.35%,0.7%,1.47%,6.36%,1.89%,3.86%,2.33%,3.97%,7.04%,18.2%,8.01%
CS(=O)(=O)CCNCc1ccoc1-c1ccc2ncnc(Nc3ccc(OCc4ccccc4)cc3)c2c1,-1.1%,0.34%,2.91%,0.75%,1.14%,-0.43%,5.44%,0.36%,-2.93%,-0.17%,-0.94%,1.18%,2.26%,-1.48%,-0.06%,0.79%,-1.66%,4.65%,5.47%,2.8%
CN(c1ccc(NC(=O)NCCN2CCOCC2)cc1)c1ccnc(Nc2ccc(CS(C)(=O)=O)cc2)n1,0.92%,0.98%,2.06%,0.44%,2.44%,5.26%,4.21%,-0.8%,2.52%,0.77%,1.43%,1.69%,3.45%,-0.71%,2.44%,1.44%,3.05%,4.05%,8.02%,4.49%
Cn1c(-c2nonc2N)nc2cnccc21,2.12%,1.95%,3.9%,1.09%,7.18%,-4.08%,1.64%,2.9%,10.3%,1%,7.43%,25.1%,69.3%,11.7%,51.4%,2.37%,10.1%,10.1%,52.1%,5.71%
Nc1nonc1-c1nc2cnccc2n1C1CC1,4.03% and 3.32%,1.99% and -2.13%,2.95% and -0.61%,3.26% and -1.62%,16.6% and 12.1%,0.11% and -4.39%,1.22% and -0.23%,0.67% and 3.19%,17% and 19%,1.8% and -2.05%,2.54% and -2.2%,22% and 20.1%,65.5% and 61.9%,13.7% and 10.7%,55.7% and 52.9%,4.16% and 3.22%,19.6% and 19.7%,25% and 21.2%,70.2% and 63.7%,21.5% and 17.6%
